Reference: PubChem BioAssay AID504882 (Broad Institute, 2011)
The whole screen tested about 1,200 compounds, of which about 290 (24%) were called active. About 9% were inconclusive and are not listed. These entries were drawn from the full list. Entries with a potency or affinity are not part of this list. Unmarked numbers belong to inactive results. The rule behind the calls is not given here.

experiment: cytotoxicity in EBV lymphoblastoid cells, dose response, cytotoxicity control, cell-based, plate reader, cherry-picks, set 2 (AID 504882); settings: EBV lymphoblastoid cells (LCL) viability; series mostly up to 19.5 µM; activity change, negative = cytotoxicity: at the top concentration;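 note: 0% = neutral control wells and -100% = positive control wells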

Row | SMILES | activity change, negative = cytotoxicity | outcome
1 | Cc1ccc(-c2cc(N)n3nc(-c4ccc(C)cc4)cc3n2)cc1 | -27.6% | –
2 | O=[N+]([O-])c1ccc2ncnc(N3CCN(Cc4ccc5c(c4)OCO5)CC3)c2c1 | 6.02% | –
3 | Fc1ccc2[nH]c3c(N4CCN(c5ccccc5)CC4)ncnc3c2c1 | -2.91% | –
4 | CC(C)(C)OC(=O)N1Cc2ccccc2C[C@H]1C(=O)NCC(=O)Nc1ccc2c(c1)OCCO2 | 13% | –
5 | O=C(C1CCCCC1)N1CCN(c2ncccn2)CC1 | 25.1% | –
6 | COC(=O)c1ccccc1NC(=O)CC(=O)Nc1ccccc1C(=O)OC | 12.8% | –
7 | O=C(NCCCN1CCCCC1)c1ccc2c(c1)NC(=O)c1ccccc1S2 | 12.6% | –
8 | CCOc1ccc(NC(=O)c2ccc(N3CC4CC(C3)c3cccc(=O)n3C4)c(NC(=O)c3cccnc3)c2)cc1 (configuration not stated) | 12.3% | –
9 | CSc1ccccc1OCc1cc(C(=O)N2CCC[C@H]2C(N)=O)no1 | 9.86% | –
10 | COC(CNC(=O)c1ccc(N2CCC3(CC2)OCCO3)c([N+](=O)[O-])c1)OC | 20.8% | –
11 | COc1ccc(C(=O)Nc2cc(C)c(NC(=O)c3ccccc3OC)cn2)cc1 | -2.15% | –
12 | Cc1ccnc(NC(=O)c2ccc(C(=O)c3ccccc3)cc2)c1 | -27.3% | –
13 | COc1ccccc1-c1ccccc1C1=CC(=O)CC(C)(C)C1=O | 5.69% | –
14 | COc1ccc(C2=NN(C(=O)CSC3=NN4CCCC(=O)N=C4S3)C(c3cccc(OC)c3OC)C2)cc1 (configuration not stated) | 17.7% | –
15 | O=C(O)c1ccc(N/N=C/c2cc3cc4c(cc3nc2Cl)OCCO4)cc1 | 19.1% | –
16 | Clc1ccc(-c2ccnc(Oc3ccc4ccccc4c3)n2)cc1 | -2.65% | –
17 | CCOC(=O)[C@H]1[C@H]2COc3ccc(OC)cc3[C@@H]2N2C(=O)CN(C)C(=O)[C@@]12C | 24.8% | –
18 | CN(C)CCCC1(c2ccc(F)cc2)OCc2cc(C#N)ccc21 (configuration not stated) | 15.9% | –
19 | CC1(C)Cc2nc3sc4c(SCC(=O)O)ncnc4c3cc2CO1 | 2.81% | –
20 | COc1ccc(C=C2OC(=O)C(C(C)=O)=C2O)cc1 | 6.33% | –
21 | COc1ccc(-c2oc3ncnc(NCCN4CCOCC4)c3c2-c2ccc(OC)cc2)cc1 | 37.9% | –
22 | CCN(CC(=O)Nc1ccc(NC(C)=O)cc1)C(=O)c1cccnc1Sc1ccc(C)c(C)c1 | 7.08% | –
23 | COc1ccc(N2Cc3cccc(C(=O)NC(C)CCc4ccco4)c3C2=O)cc1 (configuration not stated) | 6.66% | –
24 | COc1ccc(-c2cc(C(=O)N3CCCC3)no2)cc1 | -2.42% | –
25 | CC(Sc1nc(-c2ccc(F)cc2)cs1)C(=O)N1c2ccccc2CC1C (configuration not stated) | -15.2% | –
26 | Cc1ccc(CN2C(=O)CCC2C(=O)NCCCN2CCC(C)CC2)cc1 (configuration not stated) | 22.1% | –

Row | SMILES | activity change, negative = cytotoxicity | outcome
27 | Cc1cnc(NC(=O)c2ccc(OCC3CCCO3)cc2)s1 (configuration not stated) | 1.24% | –
28 | O=C(O)c1ccc(N/N=C/c2ccc3ncccc3c2)cc1 | 13.5% | –
29 | CCN(CC)S(=O)(=O)c1cccc(-n2c(O)c(C=Nc3ccccc3C(=O)O)c3ccccc3c2=O)c1 | 9.06% | –
30 | CCN(CC)S(=O)(=O)c1ccc(N=NC2=C(O)CCCC2=O)cc1 | 3.45% | –
31 | COc1ccc(C(=O)CN(CCC(=O)O)S(=O)(=O)c2ccc([N+](=O)[O-])cc2)cc1 | 10.8% | –
32 | O=C(NCCc1ccccc1)c1ccc2nccnc2c1 | 15.7% | –
33 | CCN(C(=O)CSc1nnc(Nc2cccc(C)c2C)s1)C1CCS(=O)(=O)C1 (configuration not stated) | 26.5% | –
34 | CCCC(C)NC(C)C(=O)NC1CCCC1 (configuration not stated) | 3.5% | –
35 | COCCNC(=O)C1CCC(CNS(=O)(=O)c2ccccc2)CC1 (configuration not stated) | 5.57% | –
36 | Cc1ccc(-c2nnn(CC(=O)N(Cc3ccco3)C(C(=O)NC(C)(C)C)c3ccncc3)n2)o1 (configuration not stated) | 20.2% | –
37 | COCCCNC(=O)CN1C(=O)COc2ccc(S(=O)(=O)N3CCOCC3)cc21 | 16.5% | –
38 | O=C(CN1C(=O)c2ccccc2S1(=O)=O)c1ccccc1F | 10.5% | –
39 | CN(Cc1ccccc1)c1nc(N)c([N+](=O)[O-])c(NCc2ccccc2)n1 | 1.71% | –
40 | CCCCCn1c(N2CCOCC2)nc2c1c(=O)n(CC(N)=O)c(=O)n2C | 1.91% | –
41 | NC(=O)N/N=C/c1ccc(N2CCOCC2)s1 | 15.9% | –
42 | CCCCCC(=O)N1C[C@@H](O)[C@H](n2cc(C3CC3)nn2)C[C@@H]1c1ccc(C)cc1 | 17.4% | –
43 | CCN1CCN(Cc2ccc(NC(=O)c3ccc(C)c(NC(=O)N4CCNC4=O)c3)cc2C(F)(F)F)CC1 | – | inactive
44 | CCN1CCN(Cc2ccc(NC(=O)c3ccc(C)c(NC(=O)c4cccc5[nH]ccc45)c3)cc2C(F)(F)F)CC1 | 10.9% | –
45 | COc1ccc(/C(CC2OC(=O)c3ccccc32)=N\NC(N)=O)cc1 (configuration not stated) | 2.74% | –
46 | c1ccc2c(-c3ccncc3)c[nH]c2c1 | 20.4% | –
47 | C[C@@H]1CN([C@@H](C)CO)C(=O)c2cc(NC(=O)Nc3ccccc3)ccc2O[C@H]1CN(C)C(=O)Nc1cccc2ccccc12 | 1.23% | –
48 | c1ccc(C2c3[nH]c4ccccc4c3CCN2Cc2cccn2-c2ccccn2)nc1 (configuration not stated) | 7.27% | –
49 | COc1ccccc1NC(=O)C(=O)N/N=C(\C)CC(=O)Nc1ccccc1C(F)(F)F | -1.19% | –
50 | COc1ccc(C(=O)N2CC(=O)Nc3ccccc32)cc1S(=O)(=O)N1CCCC1 | 9.07% | –
51 | COc1ccc(N2C(=O)CC(Sc3nnc(-c4ccccc4)o3)C2=O)cc1 (configuration not stated) | 9.47% | –
52 | COc1cc(OC)cc(-c2c(C#Cc3ccsc3)c3cc(-c4cc(OC)c(OC)c(OC)c4)ccc3n2C)c1 | 18% | –
